According to the antibiotic and cytotoxicity screens of Wong et al. (2023):
Hit rate of the full screen: of about 39,000 compounds, about 3,300 (8.5%) were called active. The full list was thinned out, with actives kept by preference.

Test system: HepG2
Test: cytotoxicity call (relative viability < 0.9)
Details: 10 µM

SMILES	cytotoxicity call
C[C@H](CO)N1C[C@H](C)[C@@H](CN(C)Cc2ccc(C(=O)O)cc2)Oc2ccc(NC(=O)Nc3ccc(C(F)(F)F)cc3)cc2CC1=O	inactive
COCc1cc(C)nc2n[nH]c(N)c12	active
C[C@@H]1CCCCO[C@H](CN(C)CC2CCCCC2)[C@@H](C)CN([C@H](C)CO)C(=O)c2cc(NS(=O)(=O)c3ccc(F)cc3)ccc2O1	inactive
COc1ccc(NC(=O)N(C)C[C@@H]2OCCCC[C@H](C)Oc3ccc(NS(=O)(=O)c4ccccc4)cc3C(=O)N([C@H](C)CO)C[C@H]2C)cc1	inactive
CO[C@H]1/C=C\C=C(/C)C(=O)NC2=CC(=O)C(NCCN(C)C)=C(C[C@@H](C)C[C@H](OC)[C@H](O)[C@@H](C)/C=C(\C)[C@@H]1OC(N)=O)C2=O	active
O=C(O)C[C@@H]1CC[C@H]2[C@@H](COC[C@@H](O)CN2S(=O)(=O)c2ccc(F)cc2)O1	inactive
C[C@H](CO)N1C[C@H](C)[C@H](CN(C)C(=O)CN2CCOCC2)Oc2cc(C#Cc3cccc(F)c3)ccc2S1(=O)=O	inactive
CS(=O)(=O)Nc1ccc([N+](=O)[O-])cc1Oc1ccccc1	inactive
C[C@H]1CN([C@@H](C)CO)C(=O)Cc2cc(NC(=O)C3CC3)ccc2O[C@H]1CN(C)S(=O)(=O)c1ccc(Cl)cc1	active
C[C@@H]1CN([C@@H](C)CO)C(=O)Cc2cc(NC(=O)Cn3cnnn3)ccc2O[C@@H]1CN(C)Cc1ccc(Oc2ccccc2)cc1	inactive
CCN(CC)CCOC(=O)c1ccc(N)cc1.Cl	inactive
CCC(=O)N(C)C[C@H]1Oc2ncc(C#C[C@H](C)O)cc2C(=O)N([C@H](C)CO)C[C@H]1C	inactive
C[C@@H]1CN([C@H](C)CO)C(=O)Cc2cc(NS(=O)(=O)c3ccc(Cl)cc3)ccc2O[C@@H]1CN(C)C(=O)Nc1ccc(C(F)(F)F)cc1	inactive
C[C@H]1CN([C@@H](C)CO)C(=O)Cc2cc(NC(=O)Nc3ccc(C#N)cc3)ccc2O[C@H]1CN(C)S(=O)(=O)c1ccc(Oc2ccccc2)cc1	inactive
COc1ccc(CN(C)C[C@@H]2OCCCC[C@@H](C)Oc3ccc(NC(=O)c4ccncc4)cc3C(=O)N([C@@H](C)CO)C[C@H]2C)cc1	inactive
Cc1ccc(S(=O)(=O)Nc2ccc3c(c2)C(=O)N([C@@H](C)CO)C[C@H](C)[C@H](CN(C)Cc2ccc(C(F)(F)F)cc2)OCCCC[C@@H](C)O3)cc1	inactive
COc1cccc(C(=O)Nc2ccc3c(c2)C(=O)N(C)[C@@H]2CC[C@@H](CC(=O)NCC4CC4)O[C@@H]2CO3)c1	inactive
Cc1ccc(S(=O)(=O)N(C)C[C@@H]2OCCCC[C@@H](C)Oc3ccc(NS(=O)(=O)c4ccc(Cl)cc4)cc3C(=O)N([C@H](C)CO)C[C@H]2C)cc1	inactive
C[C@H](CO)N1C[C@H](C)[C@H](CN(C)Cc2ccc(Cl)c(Cl)c2)Oc2ccc(NC(=O)Cc3cn(C)c4ccccc34)cc2C1=O	inactive
C[C@@H]1CN([C@@H](C)CO)C(=O)c2cc(NS(=O)(=O)c3ccc(Cl)cc3)ccc2O[C@@H](C)CCCCO[C@@H]1CN(C)S(=O)(=O)c1ccccc1	active
C[C@H]1CN([C@@H](C)CO)C(=O)c2cc(NC(=O)CCC(F)(F)F)ccc2O[C@@H]1CN(C)Cc1ccc(C(=O)Nc2ccccc2N)cc1	inactive
CCCNC(=O)Nc1ccc2c(c1)C(=O)N(C)C[C@@H](OC)[C@@H](C)CN(Cc1ccc(-c3ccccn3)cc1)[C@@H](C)CO2	inactive
C=C/C=C/C[C@@H](C)[C@@H](O)[C@H]1C(=O)N[C@@H](CC)C(=O)N(C)CC(=O)N(C)[C@@H](CC(C)C)C(=O)N[C@@H](C(C)C)C(=O)N(C)[C@@H](CC(C)C)C(=O)N[C@@H](C)C(=O)N[C@H](C)C(=O)N(C)[C@@H](CC(C)C)C(=O)N(C)[C@@H](CC(C)C)C(=O)N(C)[C@@H](C(C)C)C(=O)N1C	inactive
C[C@H]1CCCCO[C@@H](CN(C)Cc2ccc3c(c2)OCO3)[C@@H](C)CN([C@@H](C)CO)C(=O)c2cc(NC(=O)Nc3cccc4ccccc34)ccc2O1	inactive

SMILES	cytotoxicity call
C[C@H]1CN([C@@H](C)CO)C(=O)c2cccc(NS(=O)(=O)c3cccs3)c2O[C@@H]1CN(C)CC1CC1	inactive
COc1cc(C)ccc1S(=O)(=O)N1[C@@H]2CC[C@@H](C2)[C@H]1c1nc2cccc(OCc3ccc(F)cc3)c2[nH]1	inactive
C[C@@H]1CN([C@@H](C)CO)C(=O)c2c(c3ccccc3n2C)-c2ccccc2CO[C@@H]1CN(C)C(=O)Nc1ccc(-c2ccccc2)cc1	inactive
CN(C)CCCN1C(=O)[C@@]2(Cc3ccccc31)c1ccccc1C(=O)N(C1CCCCC1)[C@H]2c1ccc(CO)cc1	inactive
Cn1ccnc1CN1CC[C@]2(COCCN(S(C)(=O)=O)C2)C1	inactive
C[C@@H]1O[C@@H](O[C@H]2[C@H](O)[C@@H](O)[C@H](OC[C@H]3O[C@@H](OC(=O)[C@]45CCC(C)(C)C[C@@H]4C4=CC[C@H]6[C@@]7(C)CC[C@H](O[C@H]8OC[C@H](O)[C@H](O)[C@H]8O[C@H]8O[C@@H](C)[C@H](O)[C@@H](O)[C@H]8O)[C@@](C)(CO)[C@@H]7CC[C@@]6(C)[C@]4(C)CC5)[C@H](O)[C@@H](O)[C@@H]3O)O[C@@H]2CO)[C@H](O)[C@H](O)[C@H]1O	inactive
O=C(CN1CCOCC1)N[C@H]1CC[C@@H](CCNC(=O)Nc2cc(F)ccc2F)O[C@H]1CO	inactive
C[C@@H]1CN([C@@H](C)CO)C(=O)c2cc(NC(=O)Nc3ccc(F)cc3)ccc2O[C@@H](C)CCCCO[C@H]1CN(C)Cc1ccc(Cl)c(Cl)c1	inactive
C[C@@H]1CCCCO[C@@H](CN(C)C(=O)Nc2cccc3ccccc23)[C@@H](C)CN([C@@H](C)CO)C(=O)c2cc(NC(=O)Cc3ccccc3)ccc2O1	inactive
C[C@@H]1CN([C@H](C)CO)C(=O)c2c(c3ccccc3n2C)-c2ccccc2CO[C@H]1CN(C)Cc1ccc(C(F)(F)F)cc1	active
O=c1[nH]nc(Br)c(=O)[nH]1	inactive
CCOC(=O)CCCCCC(=O)Nc1ccc2c(c1)C(=O)N([C@H](C)CO)C[C@@H](C)[C@@H](CN(C)S(=O)(=O)c1ccc(Cl)cc1)OCCCC[C@H](C)O2	inactive
C[C@@H]1CCCCO[C@H](CN(C)CC2CCCCC2)[C@H](C)CN([C@@H](C)CO)C(=O)c2cc(NC(=O)NC3CCCCC3)ccc2O1	inactive
C[C@@H]1CN([C@H](C)CO)C(=O)Cc2cc(NC(=O)Nc3ccc(F)cc3)ccc2O[C@H]1CN(C)C(=O)Nc1ccc(C(F)(F)F)cc1	inactive
C[C@@H]1CN([C@H](C)CO)C(=O)Cc2cc(NC(=O)NC3CCCCC3)ccc2O[C@@H]1CN(C)C(=O)Nc1ccc(C(F)(F)F)cc1	inactive
C[C@@H]1CN([C@@H](C)CO)S(=O)(=O)c2ccc(C#Cc3ccccc3)cc2O[C@H]1CN(C)S(C)(=O)=O	inactive
C[C@@H]1CN([C@H](C)CO)C(=O)c2cc(C#Cc3ccccc3)cnc2O[C@H]1CN(C)S(=O)(=O)c1ccccc1F	inactive
CC(=O)NS(=O)(=O)c1ccc(N)cc1 [listing 2 of 2 here]	active
C[C@@H]1CCCCO[C@@H](CN(C)C(=O)NC2CCCCC2)[C@@H](C)CN([C@H](C)CO)C(=O)c2cc(NC(=O)Nc3ccc(C(F)(F)F)cc3)ccc2O1	active
C[C@H](CO)N1C[C@H](C)[C@H](CN(C)Cc2ccc(C(=O)Nc3ccccc3N)cc2)Oc2c(NS(=O)(=O)c3ccc(Cl)cc3)cccc2C1=O	active
CO[C@@H]1CN(C)C(=O)c2cc(NC(=O)c3cnccn3)ccc2OC[C@@H](C)N(CCC(F)(F)F)C[C@H]1C	inactive
CC(=O)NS(=O)(=O)c1ccc(N)cc1 [listing 1 of 2 here]	inactive
NC[C@@H](O)C1CCCCC1	inactive
